Laboratory results published in the supplement of paper PMC11732987, “Enantioselective OTUD7B fragment discovery through chemoproteomics screening and high-throughput optimisation” (Communications Chemistry, 2025).

Assays:
Experiment in all cases: log2 ratio of Biotin-Ahx-Ub-VS probe labelling (fragment/DMSO); higher = less target engagement (more negative = stronger competition), active = hit call of the paper (q ≤ 0.05, log2 ratio ≤ -1)
Conditions in all cases: compound concentration: 200 uM; treatment time: 3 h
USP42 = molecular target: T1, USP42 (UniProt Q9H9J4)
T1 sequence (whole entry): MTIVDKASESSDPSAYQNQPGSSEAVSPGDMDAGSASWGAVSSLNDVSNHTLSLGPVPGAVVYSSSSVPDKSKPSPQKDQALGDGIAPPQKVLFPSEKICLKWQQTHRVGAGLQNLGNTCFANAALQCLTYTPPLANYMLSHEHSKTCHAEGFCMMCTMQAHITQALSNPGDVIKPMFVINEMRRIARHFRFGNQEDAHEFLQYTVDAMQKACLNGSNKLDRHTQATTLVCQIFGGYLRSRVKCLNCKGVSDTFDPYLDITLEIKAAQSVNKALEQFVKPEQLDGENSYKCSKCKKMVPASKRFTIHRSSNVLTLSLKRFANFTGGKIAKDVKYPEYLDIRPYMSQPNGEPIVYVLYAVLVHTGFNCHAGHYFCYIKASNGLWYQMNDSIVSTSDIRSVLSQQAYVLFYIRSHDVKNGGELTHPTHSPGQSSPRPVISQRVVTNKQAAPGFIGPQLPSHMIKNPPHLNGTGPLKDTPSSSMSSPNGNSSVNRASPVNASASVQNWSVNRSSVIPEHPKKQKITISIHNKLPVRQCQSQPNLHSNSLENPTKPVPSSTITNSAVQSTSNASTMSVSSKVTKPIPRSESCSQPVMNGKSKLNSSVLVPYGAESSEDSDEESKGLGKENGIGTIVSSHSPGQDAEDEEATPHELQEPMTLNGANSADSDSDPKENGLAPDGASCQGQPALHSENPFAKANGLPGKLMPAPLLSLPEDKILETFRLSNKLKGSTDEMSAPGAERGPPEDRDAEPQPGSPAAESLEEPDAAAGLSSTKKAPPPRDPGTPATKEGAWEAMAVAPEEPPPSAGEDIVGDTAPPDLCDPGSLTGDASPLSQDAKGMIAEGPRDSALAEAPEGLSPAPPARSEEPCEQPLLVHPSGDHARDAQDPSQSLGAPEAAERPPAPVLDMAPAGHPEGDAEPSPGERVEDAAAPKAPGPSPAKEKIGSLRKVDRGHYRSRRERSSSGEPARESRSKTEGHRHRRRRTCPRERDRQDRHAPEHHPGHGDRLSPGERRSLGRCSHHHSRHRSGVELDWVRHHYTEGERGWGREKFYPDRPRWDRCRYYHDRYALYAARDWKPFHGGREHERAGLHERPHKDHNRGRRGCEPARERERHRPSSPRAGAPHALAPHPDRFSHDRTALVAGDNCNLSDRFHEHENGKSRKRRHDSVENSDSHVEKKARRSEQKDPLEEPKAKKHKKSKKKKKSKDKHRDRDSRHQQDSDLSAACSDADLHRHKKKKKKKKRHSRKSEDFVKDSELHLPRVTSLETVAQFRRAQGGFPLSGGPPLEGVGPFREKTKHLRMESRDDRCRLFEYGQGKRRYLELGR
Procedure, shortened: (§1)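 The table lists average log2 ratios of fragment over vehicle, from an unpaired t-test on global-median-normalised Spectronaut label-free quantities. Proteins with ≥2 unique peptides were used. Samples were HEK293T lysate (495 µg) treated in triplicate with fragment at 200 µM or vehicle for 3 h, then with Biotin-Ahx-Ub-VS (0.5 µM final) for 1 h, with labelled DUBs NeutrAvidin-enriched and run by diaPASEF LC-MS/MS.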

USP46 = USP46 (UniProt P62068)
Sequence of USP46 (P62068 whole entry): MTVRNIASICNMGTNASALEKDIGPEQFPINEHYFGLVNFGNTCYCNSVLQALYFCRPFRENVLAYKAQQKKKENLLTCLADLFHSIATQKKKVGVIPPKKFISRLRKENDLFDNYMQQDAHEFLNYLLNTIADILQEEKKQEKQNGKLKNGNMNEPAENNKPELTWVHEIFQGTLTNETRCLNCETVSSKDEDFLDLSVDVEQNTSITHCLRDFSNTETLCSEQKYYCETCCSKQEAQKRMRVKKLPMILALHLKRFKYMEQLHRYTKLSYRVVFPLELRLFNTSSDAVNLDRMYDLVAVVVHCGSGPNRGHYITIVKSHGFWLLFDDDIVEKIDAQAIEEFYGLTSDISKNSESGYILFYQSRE
Procedure, shortened: as §1

USP47 = molecular target: T2, USP47 (UniProt Q96K76)
T2 sequence (whole entry): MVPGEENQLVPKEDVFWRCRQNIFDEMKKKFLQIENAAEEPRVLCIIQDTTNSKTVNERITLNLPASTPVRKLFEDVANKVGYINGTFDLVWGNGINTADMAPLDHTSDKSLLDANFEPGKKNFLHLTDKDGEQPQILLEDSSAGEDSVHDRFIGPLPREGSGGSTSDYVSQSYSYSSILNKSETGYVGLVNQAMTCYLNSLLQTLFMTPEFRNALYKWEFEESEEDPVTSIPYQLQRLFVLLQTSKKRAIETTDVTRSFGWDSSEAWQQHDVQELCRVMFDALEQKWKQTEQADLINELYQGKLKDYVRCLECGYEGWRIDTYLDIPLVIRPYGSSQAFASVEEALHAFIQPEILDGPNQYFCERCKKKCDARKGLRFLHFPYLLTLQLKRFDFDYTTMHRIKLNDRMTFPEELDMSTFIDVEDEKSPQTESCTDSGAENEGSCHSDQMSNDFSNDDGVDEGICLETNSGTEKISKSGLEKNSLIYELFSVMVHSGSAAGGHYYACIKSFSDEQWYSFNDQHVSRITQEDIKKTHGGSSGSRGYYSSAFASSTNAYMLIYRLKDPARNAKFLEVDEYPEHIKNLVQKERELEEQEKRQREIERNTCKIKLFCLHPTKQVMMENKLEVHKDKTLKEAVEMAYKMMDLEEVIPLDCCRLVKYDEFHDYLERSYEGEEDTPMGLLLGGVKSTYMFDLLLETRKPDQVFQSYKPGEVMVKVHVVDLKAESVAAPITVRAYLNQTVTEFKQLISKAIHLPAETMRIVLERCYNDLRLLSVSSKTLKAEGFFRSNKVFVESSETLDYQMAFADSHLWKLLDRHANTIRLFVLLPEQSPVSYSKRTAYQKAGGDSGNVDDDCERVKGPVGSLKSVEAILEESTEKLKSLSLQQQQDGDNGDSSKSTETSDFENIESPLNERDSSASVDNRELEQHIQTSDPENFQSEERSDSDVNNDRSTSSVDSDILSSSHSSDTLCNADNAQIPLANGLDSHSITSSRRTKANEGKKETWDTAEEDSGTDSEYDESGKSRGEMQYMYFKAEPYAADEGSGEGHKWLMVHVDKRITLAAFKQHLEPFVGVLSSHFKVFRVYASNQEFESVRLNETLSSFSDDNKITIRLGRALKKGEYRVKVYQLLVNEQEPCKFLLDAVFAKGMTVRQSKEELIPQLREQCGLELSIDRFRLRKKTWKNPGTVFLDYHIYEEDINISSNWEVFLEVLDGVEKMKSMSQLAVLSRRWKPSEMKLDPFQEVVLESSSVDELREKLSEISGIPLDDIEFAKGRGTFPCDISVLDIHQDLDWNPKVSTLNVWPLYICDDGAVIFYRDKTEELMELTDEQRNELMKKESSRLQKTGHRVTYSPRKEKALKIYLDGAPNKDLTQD
Procedure, shortened: as §1

USP48 = molecular target: T3, USP48 (UniProt Q86UV5)
T3 sequence (whole entry): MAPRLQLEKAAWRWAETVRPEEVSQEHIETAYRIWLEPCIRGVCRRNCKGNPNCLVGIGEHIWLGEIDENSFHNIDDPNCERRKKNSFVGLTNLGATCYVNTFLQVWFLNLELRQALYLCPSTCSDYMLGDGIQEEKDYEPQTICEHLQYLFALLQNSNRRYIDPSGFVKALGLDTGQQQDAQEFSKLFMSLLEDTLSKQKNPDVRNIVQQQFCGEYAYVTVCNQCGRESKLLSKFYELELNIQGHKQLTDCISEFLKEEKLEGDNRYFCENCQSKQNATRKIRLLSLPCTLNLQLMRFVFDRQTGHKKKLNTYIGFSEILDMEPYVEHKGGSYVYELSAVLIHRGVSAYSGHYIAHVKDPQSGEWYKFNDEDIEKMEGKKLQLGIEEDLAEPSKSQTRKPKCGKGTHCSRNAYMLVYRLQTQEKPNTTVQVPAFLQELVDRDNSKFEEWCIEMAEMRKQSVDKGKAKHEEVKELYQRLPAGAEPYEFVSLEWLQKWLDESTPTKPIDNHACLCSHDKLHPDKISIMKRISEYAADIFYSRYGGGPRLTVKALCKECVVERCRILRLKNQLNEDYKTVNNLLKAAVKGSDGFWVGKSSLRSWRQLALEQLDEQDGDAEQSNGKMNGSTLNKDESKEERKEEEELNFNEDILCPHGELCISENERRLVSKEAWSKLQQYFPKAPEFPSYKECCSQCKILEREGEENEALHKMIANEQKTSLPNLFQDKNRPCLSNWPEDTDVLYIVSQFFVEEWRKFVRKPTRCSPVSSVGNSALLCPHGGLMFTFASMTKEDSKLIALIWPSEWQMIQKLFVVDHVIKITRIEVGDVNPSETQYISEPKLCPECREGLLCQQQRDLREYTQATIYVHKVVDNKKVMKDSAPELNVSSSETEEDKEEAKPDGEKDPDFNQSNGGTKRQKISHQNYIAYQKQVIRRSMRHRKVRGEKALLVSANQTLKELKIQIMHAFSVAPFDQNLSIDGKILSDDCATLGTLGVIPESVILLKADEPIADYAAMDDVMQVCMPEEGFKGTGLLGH
Procedure, shortened: as §1

USP5 = molecular target: T4, USP5 (UniProt P45974)
T4 sequence (whole entry): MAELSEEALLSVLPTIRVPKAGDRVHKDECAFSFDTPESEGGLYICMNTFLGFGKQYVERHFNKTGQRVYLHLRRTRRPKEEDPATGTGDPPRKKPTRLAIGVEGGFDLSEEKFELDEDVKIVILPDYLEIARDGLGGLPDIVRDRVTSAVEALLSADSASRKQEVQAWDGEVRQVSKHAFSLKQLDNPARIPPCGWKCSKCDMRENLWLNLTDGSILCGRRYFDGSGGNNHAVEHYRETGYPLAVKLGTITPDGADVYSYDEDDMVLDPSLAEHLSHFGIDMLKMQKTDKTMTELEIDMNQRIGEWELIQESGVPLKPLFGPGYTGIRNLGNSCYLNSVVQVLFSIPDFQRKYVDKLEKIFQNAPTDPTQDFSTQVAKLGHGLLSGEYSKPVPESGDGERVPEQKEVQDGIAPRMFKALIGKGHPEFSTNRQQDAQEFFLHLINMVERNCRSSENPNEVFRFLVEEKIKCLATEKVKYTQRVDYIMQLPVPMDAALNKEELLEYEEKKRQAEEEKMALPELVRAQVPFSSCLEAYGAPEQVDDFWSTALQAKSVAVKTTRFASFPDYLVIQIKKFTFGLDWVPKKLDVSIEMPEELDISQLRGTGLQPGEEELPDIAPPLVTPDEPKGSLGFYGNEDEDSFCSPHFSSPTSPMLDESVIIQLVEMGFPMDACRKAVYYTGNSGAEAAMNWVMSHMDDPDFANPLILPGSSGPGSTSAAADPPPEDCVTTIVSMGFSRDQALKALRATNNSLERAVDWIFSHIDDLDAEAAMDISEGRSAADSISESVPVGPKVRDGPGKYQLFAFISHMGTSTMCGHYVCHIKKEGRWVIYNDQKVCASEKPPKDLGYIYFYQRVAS
Procedure, shortened: as §1

USP54 = USP54 (UniProt Q70EL1)
Sequence of USP54 (Q70EL1 whole entry): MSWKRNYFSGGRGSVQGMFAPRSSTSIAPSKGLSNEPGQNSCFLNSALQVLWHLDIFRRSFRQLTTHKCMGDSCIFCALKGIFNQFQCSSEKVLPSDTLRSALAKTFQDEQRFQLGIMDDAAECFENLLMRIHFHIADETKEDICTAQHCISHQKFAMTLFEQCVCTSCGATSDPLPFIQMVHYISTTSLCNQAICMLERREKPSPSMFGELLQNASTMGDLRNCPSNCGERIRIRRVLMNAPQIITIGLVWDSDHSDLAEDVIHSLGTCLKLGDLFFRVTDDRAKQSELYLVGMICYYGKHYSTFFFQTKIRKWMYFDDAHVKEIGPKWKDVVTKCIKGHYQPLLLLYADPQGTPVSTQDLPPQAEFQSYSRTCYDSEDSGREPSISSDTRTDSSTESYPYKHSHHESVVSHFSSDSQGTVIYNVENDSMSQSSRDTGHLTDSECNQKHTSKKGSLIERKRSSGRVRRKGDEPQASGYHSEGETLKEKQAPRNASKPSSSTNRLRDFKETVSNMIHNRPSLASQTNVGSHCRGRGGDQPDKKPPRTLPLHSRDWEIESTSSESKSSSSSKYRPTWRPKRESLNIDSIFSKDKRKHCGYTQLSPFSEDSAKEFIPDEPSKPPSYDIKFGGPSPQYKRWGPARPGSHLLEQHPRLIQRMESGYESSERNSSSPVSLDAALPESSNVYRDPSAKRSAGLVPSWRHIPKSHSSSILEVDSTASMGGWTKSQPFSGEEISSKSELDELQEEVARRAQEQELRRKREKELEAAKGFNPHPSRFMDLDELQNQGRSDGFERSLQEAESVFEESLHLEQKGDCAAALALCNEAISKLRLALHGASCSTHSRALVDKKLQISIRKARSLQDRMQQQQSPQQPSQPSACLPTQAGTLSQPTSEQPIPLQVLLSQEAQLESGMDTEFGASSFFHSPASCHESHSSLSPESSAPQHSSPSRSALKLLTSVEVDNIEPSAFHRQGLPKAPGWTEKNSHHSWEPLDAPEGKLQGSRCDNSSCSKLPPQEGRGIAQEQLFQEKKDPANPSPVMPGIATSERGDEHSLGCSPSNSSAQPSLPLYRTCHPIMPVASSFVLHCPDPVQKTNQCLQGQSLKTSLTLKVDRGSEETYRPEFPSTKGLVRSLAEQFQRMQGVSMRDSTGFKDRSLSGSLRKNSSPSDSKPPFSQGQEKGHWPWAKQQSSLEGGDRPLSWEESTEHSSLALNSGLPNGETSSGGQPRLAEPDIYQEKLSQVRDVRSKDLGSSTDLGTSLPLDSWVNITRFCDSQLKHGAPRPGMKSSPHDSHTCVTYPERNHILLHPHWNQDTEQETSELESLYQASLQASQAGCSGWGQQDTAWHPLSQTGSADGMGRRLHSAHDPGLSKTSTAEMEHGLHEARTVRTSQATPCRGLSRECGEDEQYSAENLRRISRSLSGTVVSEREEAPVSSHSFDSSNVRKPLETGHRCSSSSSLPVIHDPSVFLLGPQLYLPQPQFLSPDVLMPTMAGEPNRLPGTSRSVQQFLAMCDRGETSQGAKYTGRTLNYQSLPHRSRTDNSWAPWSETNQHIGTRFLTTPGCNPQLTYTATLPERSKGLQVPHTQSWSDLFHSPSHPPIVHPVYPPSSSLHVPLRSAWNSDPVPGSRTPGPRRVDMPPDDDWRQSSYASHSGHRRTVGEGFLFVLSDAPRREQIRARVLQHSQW
Procedure, shortened: as §1

USP7 = USP7 (UniProt Q93009)
Sequence of USP7 (Q93009 whole entry, looked up): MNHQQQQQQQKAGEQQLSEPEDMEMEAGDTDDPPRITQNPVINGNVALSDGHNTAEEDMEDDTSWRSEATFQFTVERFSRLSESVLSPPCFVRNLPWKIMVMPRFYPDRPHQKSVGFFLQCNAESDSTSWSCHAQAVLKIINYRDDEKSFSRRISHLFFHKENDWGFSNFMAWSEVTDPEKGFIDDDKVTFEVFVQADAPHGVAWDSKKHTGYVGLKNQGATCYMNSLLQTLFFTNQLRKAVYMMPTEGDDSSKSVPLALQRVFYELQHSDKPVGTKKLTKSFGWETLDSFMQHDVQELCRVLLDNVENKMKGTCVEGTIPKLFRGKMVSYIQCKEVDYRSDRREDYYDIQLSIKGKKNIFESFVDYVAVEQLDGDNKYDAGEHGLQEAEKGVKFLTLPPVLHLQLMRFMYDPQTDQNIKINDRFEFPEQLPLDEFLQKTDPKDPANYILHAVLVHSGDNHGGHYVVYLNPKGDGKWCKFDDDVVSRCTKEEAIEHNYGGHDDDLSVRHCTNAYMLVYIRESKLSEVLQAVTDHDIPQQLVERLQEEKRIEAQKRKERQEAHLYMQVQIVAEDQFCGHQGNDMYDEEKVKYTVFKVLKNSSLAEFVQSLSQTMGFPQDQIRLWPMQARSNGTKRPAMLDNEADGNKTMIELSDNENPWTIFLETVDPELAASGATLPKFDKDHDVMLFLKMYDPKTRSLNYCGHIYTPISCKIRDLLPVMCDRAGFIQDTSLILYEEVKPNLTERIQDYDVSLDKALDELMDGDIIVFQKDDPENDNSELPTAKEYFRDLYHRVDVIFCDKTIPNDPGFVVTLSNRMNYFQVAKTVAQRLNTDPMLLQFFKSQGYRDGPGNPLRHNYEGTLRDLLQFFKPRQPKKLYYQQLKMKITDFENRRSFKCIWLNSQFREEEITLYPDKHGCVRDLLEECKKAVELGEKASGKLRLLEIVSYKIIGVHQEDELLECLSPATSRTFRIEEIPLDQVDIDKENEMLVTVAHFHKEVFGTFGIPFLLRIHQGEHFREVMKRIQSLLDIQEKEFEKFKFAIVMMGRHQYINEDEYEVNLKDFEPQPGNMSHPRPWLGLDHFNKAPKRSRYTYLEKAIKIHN
Procedure, shortened: as §1

USP8 = molecular target: T5, USP8 (UniProt P40818)
T5 sequence (whole entry): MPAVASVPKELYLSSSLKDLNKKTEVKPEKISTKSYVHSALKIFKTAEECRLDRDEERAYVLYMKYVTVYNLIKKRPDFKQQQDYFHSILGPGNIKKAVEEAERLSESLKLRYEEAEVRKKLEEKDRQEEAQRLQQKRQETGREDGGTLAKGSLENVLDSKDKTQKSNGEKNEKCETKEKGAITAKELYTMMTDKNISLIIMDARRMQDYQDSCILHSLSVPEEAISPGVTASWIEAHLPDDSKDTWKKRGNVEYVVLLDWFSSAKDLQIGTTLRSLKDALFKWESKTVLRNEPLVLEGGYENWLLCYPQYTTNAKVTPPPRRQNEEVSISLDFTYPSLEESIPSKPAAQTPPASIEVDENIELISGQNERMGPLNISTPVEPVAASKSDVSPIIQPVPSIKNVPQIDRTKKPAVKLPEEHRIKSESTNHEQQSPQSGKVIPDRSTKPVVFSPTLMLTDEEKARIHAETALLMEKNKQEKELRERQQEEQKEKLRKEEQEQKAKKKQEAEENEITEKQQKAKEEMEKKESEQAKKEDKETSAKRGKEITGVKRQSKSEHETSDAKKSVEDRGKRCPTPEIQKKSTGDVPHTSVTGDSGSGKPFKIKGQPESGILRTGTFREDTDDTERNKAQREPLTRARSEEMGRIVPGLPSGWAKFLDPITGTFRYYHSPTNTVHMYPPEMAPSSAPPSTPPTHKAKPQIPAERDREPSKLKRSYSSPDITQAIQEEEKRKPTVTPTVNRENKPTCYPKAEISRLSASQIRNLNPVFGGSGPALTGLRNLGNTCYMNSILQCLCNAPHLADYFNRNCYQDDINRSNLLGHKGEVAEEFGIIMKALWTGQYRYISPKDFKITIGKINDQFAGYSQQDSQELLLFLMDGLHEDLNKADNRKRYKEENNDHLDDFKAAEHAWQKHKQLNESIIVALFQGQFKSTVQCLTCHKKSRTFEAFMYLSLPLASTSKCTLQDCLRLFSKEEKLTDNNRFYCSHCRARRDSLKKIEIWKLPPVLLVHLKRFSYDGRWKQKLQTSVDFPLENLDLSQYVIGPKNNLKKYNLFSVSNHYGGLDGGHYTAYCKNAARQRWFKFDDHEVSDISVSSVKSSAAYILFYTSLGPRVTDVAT
Procedure, shortened: as §1

USP9X = USP9X (UniProt Q93008)
Procedure, shortened: as §1

UniProt O00487 = molecular target: UniProt O00487
Sequence of UniProt O00487 (O00487 whole entry): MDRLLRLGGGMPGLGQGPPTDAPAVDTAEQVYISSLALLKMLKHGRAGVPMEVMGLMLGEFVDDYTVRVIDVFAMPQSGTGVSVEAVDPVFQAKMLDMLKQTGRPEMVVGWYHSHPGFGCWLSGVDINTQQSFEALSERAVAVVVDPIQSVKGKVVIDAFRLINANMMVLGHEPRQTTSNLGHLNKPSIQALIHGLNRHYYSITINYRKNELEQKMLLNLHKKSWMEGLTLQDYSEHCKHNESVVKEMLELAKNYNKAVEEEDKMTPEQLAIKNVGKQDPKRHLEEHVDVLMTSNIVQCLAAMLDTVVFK
Procedure, shortened: as §1

Measured: log2 ratio of Biotin-Ahx-Ub-VS probe labelling

CC(=O)C1CCCCN1C(=O)CCl (stereo not given)
inactive: USP42 0.359 | USP46 0.0148 | USP47 -0.0598 | USP48 -0.362 | USP5 -0.139 | USP54 0.498 | USP7 -0.172 | USP8 0.076 | USP9X -0.034 | UniProt O00487 -0.0675
